Experimental data as given in PubChem BioAssay (NCI).
About 79,000 compounds went through this panel and 15% of them were active in at least one assay; those are over-represented in the sample as a whole. Activity calls are given as the source filed them. Rule as the data show it: active = growth inhibition above about 70%; inactive = the rest. Residues, ends and D or L forms follow the SMILES beside them. *: point of attachment. Fmoc = O=C(OCC1c2ccccc2-c2ccccc21)*; Boc = CC(C)(C)OC(=O)*

experiment: NCI Yeast Anticancer Drug Screen. Data for the bub3 strain (AID 167); conditions: S. cerevisiae bub3 mutant strain, at 33.0 µM, active compounds read high
Outline: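 Steps: expose the mutant yeast strain to compound; grow alongside vehicle-treated cultures; measure growth; express inhibition against the vehicle cultures.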

For `CC(C)C(=O)CC(Sc1ccc(N)cc1)c1ccccc1` (stereo not given), which growth inhibition is on record?
The growth inhibition was 91% (active).

With `CC(C)OP(=O)(OC(C)C)/C(Cl)=N/Nc1ccc([N+](=O)[O-])cc1` as the compound, how does the growth inhibition read?
The growth inhibition was 95% (active).

For `O=[N+]([O-])c1cc(Cl)ccc1S(=O)(=O)c1ccc(Cl)cc1[N+](=O)[O-]`, which growth inhibition is on record?
The growth inhibition was 93% (active).

For `CCCCCCNCCCNc1c2cc(OC)ccc2nc2cccc([N+](=O)[O-])c12`, which growth inhibition is on record?
Its growth inhibition is 34% (inactive).

With `N#CCC(=O)N/N=C(\c1ccccc1)C(c1ccccc1)C1(O)C(=O)Nc2c(Cl)ccc(Cl)c21` (stereo not given) as the compound, how does the growth inhibition read?
The growth inhibition was 15% (inactive).

For `CN(C)CCNCCCNc1c2ccccc2nc2cccc([N+](=O)[O-])c12`, which growth inhibition is on record?
Its growth inhibition is 6% (inactive).

With `CCC[CH2][Ge]([CH2]CCC)([CH2]CCC)[O]C(=O)C(O)c1ccccc1` (stereo not given) as the compound, how does the growth inhibition read?
Its growth inhibition is 88% (active).

For `COc1ccc(-c2cc(-c3cc(C)cc(Cl)c3O)nc3[nH]c(=S)[nH]c(=S)c23)cc1`, which growth inhibition is on record?
Its growth inhibition is 1% (inactive).

Which growth inhibition does the source give for `O=[N+]([O-])c1ccc(/C=C\c2ccc3c(c2)OCO3)c([N+](=O)[O-])c1` here?
The growth inhibition was 28% (inactive).

For `O=C1c2ccccc2N2OC3(N4CCCC4)CCCCC3C12c1ccccc1` (stereo not given), which growth inhibition is on record?
The growth inhibition was 40% (inactive).

For `CC(C)OC(=O)NNc1cc(Cl)ccc1Cl`, which growth inhibition is on record?
Its growth inhibition is 39% (inactive).

Which growth inhibition does the source give for `Cc1oc2ccccc2c(=O)c1Cn1nnc2ccccc21` here?
Its growth inhibition is 10% (inactive).

For `CC1(C)OC(=O)C(=Cc2ccc([N+](=O)[O-])s2)C(=O)O1`, which growth inhibition is on record?
The growth inhibition was 60% (inactive).

With `CCN(CC)CCCNc1ccc([N+](=O)[O-])c2nc3ccc(OC)cc3c(NCCCN(CC)CC)c12` as the compound, how does the growth inhibition read?
The growth inhibition was -6% (inactive).

For `COc1cccc(/C=C2\S/C(=N/Nc3nc(-c4ccc([N+](=O)[O-])cc4)cs3)NC2=O)c1O`, which growth inhibition is on record?
Its growth inhibition is 90% (active).

With `OC(Cc1cccc2ccccc12)CN1CCC(c2ccccc2)CC1` (stereo not given) as the compound, how does the growth inhibition read?
The growth inhibition was 79% (active).

Which growth inhibition does the source give for `C1=CCN([B-](c2ccccc2)[C+]2CCCCC2)C=C1` here?
Its growth inhibition is 80% (active).

Which growth inhibition does the source give for `O=[N+]([O-])c1cc[n+]([O-])c(Cl)c1` here?
The growth inhibition was 98% (active).

With `CCCNC(=O)OCc1c(COC(=O)NCCC)c(-c2ccc(Cl)c(Cl)c2)n2c1CCC2` as the compound, how does the growth inhibition read?
The growth inhibition was 6% (inactive).

Which growth inhibition does the source give for `CC1(C)CC(=O)C(C(=O)Nc2cccs2)=C(O)C1` here?
Its growth inhibition is 82% (active).

With `O=C(NO)c1coc2ccccc2c1=O` as the compound, how does the growth inhibition read?
Its growth inhibition is -2% (inactive).

Which growth inhibition does the source give for `COc1ccc(C(C)c2cc3c(cc2OCC(C)=O)OCO3)cc1` (stereo not given) here?
Its growth inhibition is 40% (inactive).

For `O=S(=O)(c1ccccc1)N1CN2CN(C1)CN(S(=O)(=O)c1ccccc1)C2`, which growth inhibition is on record?
Its growth inhibition is 3% (inactive).

Which growth inhibition does the source give for `CC1=NN(C(=O)c2ccccc2O)C(=O)/C1=C/c1ccco1` here?
Its growth inhibition is 95% (active).

With `O=C1C=C(Br)C(=O)c2ccccc21` as the compound, how does the growth inhibition read?
Its growth inhibition is 99% (active).

With `C[N+](C)([O-])CCCNc1c2ccccc2nc2cccc([N+](=O)[O-])c12` as the compound, how does the growth inhibition read?
Its growth inhibition is 79% (active).

For `Cc1cccc2c(NCCCN(C)C)c3c([N+](=O)[O-])ccc(C)c3nc12`, which growth inhibition is on record?
The growth inhibition was 90% (active).

For `OC1(c2ccccc2)C2CC=CC2C1(c1ccccc1)c1ccccc1` (stereo not given), which growth inhibition is on record?
The growth inhibition was 2% (inactive).

For `C[n+]1c(-c2ccc(/C=N/NC(=O)c3ccc(C(=O)N/N=C/c4ccc(-c5cn6ccccc6[n+]5C)cc4)cc3)cc2)cn2ccccc21`, which growth inhibition is on record?
Its growth inhibition is 70% (active).

For `CCN(CC)CCC(=O)Nc1ccc2sc3ccccc3c(=O)c2n1`, which growth inhibition is on record?
The growth inhibition was -2% (inactive).

Which growth inhibition does the source give for `O=[N+]([O-])c1ccc2nc(=S)[nH]n2c1` here?
Its growth inhibition is -5% (inactive).

For `O=C(c1ccccc1)[C@H]1Nc2ccc(Cl)cc2[C@H]2OCCC[C@@H]12`, which growth inhibition is on record?
Its growth inhibition is 86% (active).

For `COc1cc([N+](=O)[O-])c2ncccc2c1Br`, which growth inhibition is on record?
The growth inhibition was -18% (inactive).

For `O=S(=O)(c1cccc(C(F)(F)F)c1)N1c2ccccc2-n2cccc2C1c1cccnc1` (stereo not given), which growth inhibition is on record?
The growth inhibition was 94% (active).

For `CC(C)(C)OC(=O)NCCCCC(NC(=O)C(Cc1c[nH]c2ccccc12)NC(=O)OCC1c2ccccc2-c2ccccc21)C(=O)O` (stereo not given) (Fmoc-Trp-Lys(Boc)-OH; configuration not given here), which growth inhibition is on record?
The growth inhibition was 6% (inactive).
